# Measured values: the supplement of paper PMC8371130
# Counter-ions that a name gives are not always drawn.
# Test system: HL-1
# Experiment: relative cell viability (CellTiter-Glo) vs DMSO control (% of DMSO control); higher = more viable cells
# How it was run: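 In 384-well plates, 1000 HL-1 mouse atrial cardiomyocytes per well were plated with compounds at 40, 200, 1000 or 5000 nM in 0.01% DMSO. Hypoxia at 1% O2 for 48 h began one day later and was followed by 24 h of reoxygenation, with parallel plates held in normoxia. CellTiter-Glo luminescence gave cell viability relative to vehicle-treated control cells.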
# [1] = oxygen condition: hypoxia 48 h (1% O2) + reoxygenation 24 h, 40 nM
# [2] = oxygen condition: hypoxia 48 h (1% O2) + reoxygenation 24 h, 200 nM
# [3] = oxygen condition: hypoxia 48 h (1% O2) + reoxygenation 24 h, 1000 nM
# [4] = oxygen condition: hypoxia 48 h (1% O2) + reoxygenation 24 h, 5000 nM
# [5] = oxygen condition: normoxia 72 h, 40 nM
# [6] = oxygen condition: normoxia 72 h, 200 nM
# [7] = oxygen condition: normoxia 72 h, 1000 nM
# [8] = oxygen condition: normoxia 72 h, 5000 nM
Compound,relative cell viability [1],relative cell viability [2],relative cell viability [3],relative cell viability [4],relative cell viability [5],relative cell viability [6],relative cell viability [7],relative cell viability [8]
Cc1nc2n(c(=O)c1CCN1CCC(c3noc4cc(F)ccc34)CC1)CCCC2 [Risperidone],104,109,106,113,104,109,104,114
Cn1c(=O)c2c(ncn2CC2OCCO2)n(C)c1=O [Doxofylline],101,111,122,113,108,111,113,122
Nc1c2c(nc3ccccc13)CCCC2 [Tacrine HCl],91.7,89.5,81.2,20.3,94.1,82.5,70.4,26.4
NCCCCCC(=O)O [Aminocaproic acid],102,102,106,107,106,103,110,112
CC[C@H](C)[C@H](N)C1=N[C@H](C(=O)N[C@@H](CC(C)C)C(=O)N[C@H](CCC(=O)[O-])C(=O)N[C@H](C(=O)N[C@H]2CCCCNC(=O)[C@H](CC(N)=O)NC(=O)[C@@H](CC(=O)[O-])NC(=O)[C@H](Cc3cnc[nH]3)NC(=O)[C@@H](Cc3ccccc3)NC(=O)[C@H]([C@@H](C)CC)NC(=O)[C@@H](CCCN)NC2=O)[C@@H](C)CC)CS1.[Zn+2] [Bacitracin zinc],95.4,107,109,123,105,107,109,117
C[C@H]1O[C@H](O[C@H]2[C@H](O)[C@@H](O)[C@@H](O[C@H]3[C@H](O)[C@@H](O)C(O)O[C@@H]3CO)O[C@@H]2CO)[C@H](O)[C@@H](O)[C@@H]1N[C@H]1C=C(CO)[C@@H](O)[C@H](O)[C@H]1O (stereo not given in full) [Acarbose],106,108,108,107,106,107,111,107
Cc1cn([C@H]2C[C@H](N=[N+]=[N-])[C@@H](CO)O2)c(=O)[nH]c1=O [Zidovudine],106,109,119,112,110,110,112,109
N=C(N)NC(=O)c1nc(Cl)c(N)nc1N [Amiloride hydrochloride],103,105,100,110,106,105,96.6,109
CN1CCN(C2=Nc3ccccc3Oc3ccc(Cl)cc32)CC1 [Loxapine Succinate],100,103,105,116,103,111,102,125
C=C(c1ccc(C(=O)O)cc1)c1cc2c(cc1C)C(C)(C)CCC2(C)C [Bexarotene],103,102,109,107,106,107,107,95.4
CCCCCN(C)CCC(O)(P(=O)(O)O)P(=O)(O)O [Ibandronate sodium],100,95.3,93.1,91,99.9,99.4,92.6,84.4
COc1ccc2cc1Oc1ccc(cc1)C[C@H]1c3c(cc4c(c3Oc3cc5c(cc3OC)CCN(C)[C@@H]5C2)OCO4)CCN1C [Cepharanthine],98.8,91.7,87,49.8,99.4,86.8,87.5,11.3
OCCOCCN1CCN(C2=Nc3ccccc3Sc3ccccc32)CC1 [Quetiapine fumarate],98.9,104,106,104,103,106,108,108
C#CCC(Cc1cnc2nc(N)nc(N)c2n1)c1ccc(C(=O)N[C@@H](CCC(=O)O)C(=O)O)cc1 (stereo not given in full) [Pralatrexate],38.6,43,37.3,38.9,44.3,42.7,46.2,41.8
CNS(=O)(=O)Cc1ccc2[nH]cc(CCN(C)C)c2c1 [Sumatriptan succinate],107,109,100,110,102,100,108,104
CC(C[N+](C)(C)C)OC(N)=O (stereo not given) [Bethanechol chloride],96.1,99.6,107,86.9,104,104,98.4,111
CC(O)(P(=O)(O)O)P(=O)(O)O [Etidronate],95.8,96.9,99.7,109,95.1,96.5,95.9,105
CCN1CCCC1CNC(=O)c1cc(S(=O)(=O)CC)c(N)cc1OC (stereo not given) [Amisulpride],103,104,111,108,104,107,119,111
COc1cccc2c1C(=O)c1c(O)c3c(c(O)c1C2=O)C[C@@](O)(C(C)=O)C[C@@H]3O[C@H]1C[C@H](N)[C@H](O)[C@H](C)O1 [Daunorubicin HCl],56.7,30.5,17.2,2.34,62.6,29.6,10.3,2.68
CCC(C)(C)C(=O)O[C@H]1C[C@@H](C)C=C2C=C[C@H](C)[C@H](CC[C@@H]3C[C@@H](O)CC(=O)O3)[C@H]21 [Simvastatin],109,108,99.2,3.87,111,103,50.4,2.69

Compound,relative cell viability [1],relative cell viability [2],relative cell viability [3],relative cell viability [4],relative cell viability [5],relative cell viability [6],relative cell viability [7],relative cell viability [8]
CC(C)[C@H](N)C(=O)OCC(CO)OCn1cnc2c(=O)nc(N)[nH]c21 (stereo not given in full) [valganciclovir hydrochloride],107,107,107,121,108,110,114,115
CCCCC1C(=O)N(c2ccccc2)N(c2ccccc2)C1=O [Phenylbutazone],100,104,93.3,110,102,112,43.1,112
CCC(NC(C)C)C(O)c1ccc(O)c(O)c1 (stereo not given) [Isoetharine Mesylate],98.5,96.3,95.5,106,95.4,107,78.7,111
N=C(N)N/N=C/c1c(Cl)cccc1Cl [Guanabenz acetate],96.3,113,105,99.1,101,99.6,98.7,98.9
c1ccc2c(CC3=NCCN3)cccc2c1 [Naphazoline hydrochloride],97.8,111,106,109,98.8,102,106,102
C[C@@H](O)[C@H]1C(=O)N2C(C(=O)OCOC(=O)C(C)(C)C)=C(SC3CN(C4=NCCS4)C3)[C@H](C)[C@H]12 [Tebipenem pivoxil],98.3,102,99.2,91.2,96.9,92.7,101,93.4
Nc1cc(N2CCCCC2)nc(N)[n+]1[O-] [Minoxidil],108,106,118,113,114,109,112,111
CN(c1nccc(=O)[nH]1)C1CCN(c2nc3ccccc3n2Cc2ccc(F)cc2)CC1 [Mizolastine],97.1,98.1,101,108,97.3,94.6,101,107
COC(=O)C1=C(C)NC(C)=C(C(=O)OC2CCCN(Cc3ccccc3)C2)C1c1cccc([N+](=O)[O-])c1 (stereo not given) [Benidipine hydrochloride],104,113,109,25,114,109,102,24
CCOCC(O)COc1ccc(NC(=O)CC[S+](C)C)cc1 (stereo not given) [Suplatast tosylate],106,103,99.4,107,101,101,108,120
CCCCOc1cc(C(=O)OCCN(CC)CC)ccc1N [Oxybuprocaine HCl],106,106,108,108,103,102,113,112
COc1ccc2c(c1)C(=O)N(CCc1ccc(S(=O)(=O)NC(=O)NC3CCCCC3)cc1)C(=O)C2(C)C [Gliquidone],97.7,108,102,113,96.6,114,110,116
Nc1ncnc2c1ncn2[C@@H]1O[C@H](CO)[C@@H](O)[C@H]1O [Adenosine],104,107,113,108,104,108,111,110
O=c1[nH]c(=O)n([C@H]2C[C@H](O)[C@@H](CO)O2)cc1F [Floxuridine],49.5,40.7,31.4,17.4,46.1,41.5,28.6,16.3
O=C(CCCN1CCN(c2ccccn2)CC1)c1ccc(F)cc1 [Azaperone],107,104,102,103,102,107,110,111
NCCS [Cysteamine HCl],101,108,109,106,102,102,106,111
C=C1/C(=C\C=C2/CCC[C@]3(C)[C@@H]([C@H](C)/C=C/[C@H](C)C(C)C)CC[C@@H]23)C[C@@H](O)C[C@@H]1O [Doxercalciferol],89.5,88,93.7,88.7,106,99,103,52.4
C[C@](N)(Cc1ccc(O)c(O)c1)C(=O)O [Methyldopa],105,79.3,104,103,98.8,91.9,102,109
CC1=C(/C=C/C(C)=C/C=C/C(C)=C/C(=O)O)C(C)(C)CCC1 [Tretinoin],113,109,110,100,112,106,101,121
Cc1ccc(NC(=O)c2ccc(CN3CCN(C)CC3)cc2)cc1Nc1nccc(-c2cccnc2)n1 [Imatinib Mesylate],121,117,136,111,122,146,156,117
